The record followed here is PubChem BioAssay (NCI).

About 83,000 compounds went through this panel and 20% of them were active in at least one assay; those are over-represented in the sample as a whole.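 Results are percent growth after 48 hours of single-concentration exposure. 100 means growth as in untreated cells, lower positive values show inhibition; negative values down to -100 show cell death.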 Unmarked numbers belong to inactive results. The source made the active and inactive calls. How the source made its calls: active means growth percent below 10; inactive means the rest.

Common to all, as to assay: NCI-60 one-dose screen, 48 h (100 = growth as untreated, 0 = no growth, -100 = all killed)
The test system of experiment [1] is SK-MEL-2 melanoma. As to conditions: 10 µM unless noted.
Experiment [2] has as its system EKVX NSCLC. Particulars: 10 µM unless noted.
Experiment [3] has as its system SN12C renal. As to conditions: 10 µM unless noted.
For experiment [4], the system named is UO-31 renal. Particulars: 10 µM unless noted.
The subject of experiment [5] is TK-10 renal. Particulars: 10 µM unless noted.
Experiment [6] relates to A498 renal. Particulars: 10 µM unless noted.
The subject of experiment [7] is CCRF-CEM leukemia. Particulars: 10 µM unless noted.
Experiment [8] relates to MOLT-4 leukemia. Particulars: 10 µM unless noted.
Experiment [9] deals with RPMI-8226 leukemia. Particulars: 10 µM unless noted.
Experiment [10] concerns OVCAR-8 ovarian. As to conditions: 10 µM unless noted.
The subject of experiment [11] is OVCAR-5 ovarian. As to conditions: 10 µM unless noted.
The test system of experiment [12] is OVCAR-4 ovarian. Particulars: 10 µM unless noted.
Experiment [13] has as its system SK-OV-3 ovarian. Particulars: 10 µM unless noted.
Experiment [14] concerns IGROV1 ovarian. Particulars: 10 µM unless noted.
Experiment [15] relates to OVCAR-3 ovarian. Particulars: 10 µM unless noted.
Experiment [16] has as its system HS 578T breast. As to conditions: 10 µM unless noted.
Experiment [17] relates to NCI/ADR-RES ovarian. As to conditions: 10 µM unless noted.
Experiment [18] has as its system SR leukemia. As to conditions: 10 µM unless noted.
The subject of experiment [19] is ACHN renal. As to conditions: 10 µM unless noted.
The subject of experiment [20] is CAKI-1 renal. Particulars: 10 µM.

For `C=C1C(=O)O[C@H]2[C@H]1CC/C(C(=O)Nc1ccc(OC)c(C(N)=O)c1O)=C\CC[C@@]1(C)O[C@@H]21`, the growth in experiment [1] was 71.3%; in experiment [2] it was 73.4%; in [3], 61.1%; in [4], 37.8%; in [5] it was 22.6%; in experiment [6] it was 78.3%. For the same compound, the growth is 3.64% (active) in [7]; 13.9% in experiment [8]; 70.8% in experiment [9]; 68.2% in experiment [10]; 75.1% in [11]; 67.2% in experiment [12]. Moreover, the growth in [13] is 80.7%; in experiment [14] it was 55.5%; in experiment [15], 25.4%; in experiment [16] it was 77.4%; in experiment [17], 92.5%.
For the compound `Cc1ccc(NC(=O)CN2CCOCC2)cc1Cl`, the growth is 95.1% in [1]; 93.2% in experiment [2]; 93.1% in experiment [3]; 90.4% in experiment [4]; 95.6% in [5]; 61.3% in [6]. Moreover, the growth in [7] was 78.9%; in experiment [8], 90.2%; in experiment [18], 82.3%; in [9], 93.3%; in experiment [10], 92%; in [11] it was 99.9%. Further, the growth in experiment [12] was 94.7%; in experiment [13], 90.1%; in experiment [15], 104%; in experiment [16], 98.7%; in experiment [17], 103%.
In the case of `CCCCCCCCN(CCCCCCCC)CC(O)c1cc(-c2ccccc2)nc2ccc(OC)cc12` (configuration not stated), the growth is 78.1% in [1]; 94.6% in [2]; 39.9% in experiment [3]; 42.4% in [4]; 91.7% in experiment [5]; 83.4% in experiment [6]. For the same compound, the growth in experiment [7] was 4.59% (active); in [8], 9.81% (active); in [9], 1.99% (active); in [10] it was 8.91% (active); in experiment [11], 101%; in [12], 78.4%. Also, the growth was 103% in experiment [13], 95.8% in experiment [14], 99.1% in experiment [16] and 13.4% in experiment [17].
Regarding `CCOc1ccc(NC2=C(Cl)C(=O)c3ccccc3C2=O)cc1`, the growth in experiment [1] was 88.2%; in [2], 87.2%; in experiment [3], 61%; in [4], 77.9%; in [5] it was 136%; in experiment [6] it was 80.8%. Besides, the growth was 33.3% in experiment [7]; 75.7% in experiment [8]; 41.7% in [9]; 62.7% in [10]; 110% in [11]; 91.9% in [12]. Moreover, the growth in experiment [13] is 92.1%; in [14], 0.21% (active); in experiment [15], 43.5%; in [16], 95.4%.
As to `COc1cc(C(=O)NNC(=O)c2ccccc2O)cc(OC)c1OC`, the growth in experiment [1] was 80.2%; in experiment [2], 103%; in [3] it was 98.4%; in experiment [4] it was 74.3%; in [5], 85.6%; in [6] it was 75.8%. In addition, the growth is 89.4% in [7]; 74.6% in experiment [8]; 77.8% in experiment [18]; 86.8% in [9]; 82.9% in [10]; 103% in experiment [11]. The growth in experiment [12] is 110%; in experiment [13] it was 87.8%; in experiment [14], 98.8%; in experiment [16], 95.1%; in experiment [17] it was 94.5%.
For `Cc1ncc(CO)c(C(=O)O)c1O`, the growth is 89.7% in experiment [1]; 101% in experiment [2]; 97.6% in [3]; 84.8% in experiment [4]; 81.2% in [5]; 99.5% in experiment [6]. The growth in experiment [7] is 121%; in [8], 82.5%; in experiment [18], 86.8%; in experiment [9] it was 131%; in experiment [10], 104%; in experiment [11], 105%. The growth was 103% in experiment [12]; 104% in experiment [13]; 94.8% in experiment [15]; 102% in experiment [16]; 104% in experiment [17].
With `CC12CCC3C(CCC4CC(O)CCC43C)C1C/C(=C/O)C(=O)O2` (configuration not stated), the growth in experiment [1] is 104%; in experiment [2] it was 104%; in experiment [3] it was 104%; in experiment [4] it was 91%; in [5], 89.4%; in experiment [7], 92.6%. In addition, the growth is 101% in [8]; 96.1% in experiment [18]; 91.3% in experiment [9]; 104% in [10]; 111% in [11]; 134% in experiment [12]. Also, the growth is 105% in experiment [13]; 105% in experiment [14]; 103% in experiment [15]; 98.4% in experiment [16]; 108% in [17].
For `COc1cc2c(cc1OC)-c1c(oc3c4c(ccc3c1=O)OC(C)(C)C=C4)CO2`, the growth is 74.3% in experiment [1]; 57.7% in experiment [2]; 92.2% in experiment [3]; 66.9% in [4]; 67.9% in experiment [5]; 56.1% in experiment [6]. Also, the growth in [8] was 55.1%; in [18] it was 42.6%; in experiment [9], 49.3%; in experiment [10], 67.7%; in [11], 89.3%; in [12], 41.8%. In addition, the growth in experiment [13] was 77.6%; in experiment [14] it was 85%; in [15], 63.7%; in experiment [16], 99.8%; in experiment [17], 65.8%.
Take `OC[C@@H](O)C(O[C@@H]1O[C@H](CO)[C@H](O)[C@H](O)[C@H]1O)[C@H](O)[C@@H](O)CO` (some centres not stated): the growth in experiment [1] is 106%; in experiment [2] it was 95.4%; in experiment [3], 101%; in [4] it was 75.5%; in [19], 94.4%; in experiment [20], 92.9%. Also, the growth in [6] was 111%; in experiment [7], 106%; in experiment [8], 106%; in experiment [18], 87.4%; in experiment [9], 103%; in experiment [10] it was 98.6%. Also, the growth was 91.8% in experiment [11]; 106% in [12]; 99.5% in experiment [13]; 95.9% in experiment [14]; 103% in experiment [15]; 129% in experiment [16].
